Among the data in ChEMBL document CHEMBL4513160, “CO-ADD screening of MMV (CH) - Small Polar Library” are Inhibition values, retold here.

Molecules are shown by their SMILES. The whole screen tested about 18,000 compounds, of which fewer than 10 showed an effect of 50% or more. The list is a sample of the results.

The assay deals with Pseudomonas aeruginosa. In words: Antibacterial activity against Pseudomonas aeruginosa PAO397 [PAO1 d(mexAB-oprM) d(mexCD-oprJ) d(mexEF-oprN) d(mexJKL) d(mexXY) d(opmH)] (CO-ADD:GN_211); MIC in CAMBH media using NBS plates, by OD(600). Type of assay: functional. Conditions: Concentration 300 ug.mL-1, ASSAY_TEST Inhibition of Bacterial Growth, detection method Absorption (OD600), MEDIA CAMHB, plate type 384well, CORNING #3640, time 18 hr.
In the case of `O=C(CN1CCCC1c1ccco1)N1CCOCC1` (stereo unspecified), the Inhibition is on record as 18.12%. The value for `CCc1nnc(NCCS(=O)(=O)N(C)C)o1` was -4.82%; that for `Cc1cc(N(C)C)nc(N2CCCC2C(=O)N(C)C)n1` (stereo unspecified) was -8.5%.

Regarding `CC(Cn1cccn1)NC(=O)CCc1ccc(F)cc1` (stereo unspecified), the Inhibition is recorded as -50.8%. For `O=C(CCCc1nccs1)NCC(=O)N1CCCCC1` the value was -6.34%; for `CN(c1ccc(O)cc1)S(=O)(=O)c1ccco1`, -8.79%. Turning to `CCn1ccc(C(=O)NCc2ccco2)n1`, the Inhibition is on record as 2.87%. Take `CN1CCC(CN(C)Cc2cncs2)C1` (stereo unspecified): the Inhibition is recorded as 2.31%. For `CNc1nnc(SCc2csc(NC(C)=O)n2)s1` the value was -5.82%. In the case of `c1cnc2cc(-c3nc(C4CCOC4)no3)nn2c1` (stereo unspecified), the Inhibition is 18.33%. The value for `COc1c(CNC(=O)c2cccs2)c(C)nn1C` was -17.79%. For `Cc1cc(CO)ccc1N1CCOCC1` the value was 6.45%; for `CC(C)c1cccc(S(=O)(=O)N2CCCC2CN)c1` (stereo unspecified), -46.42%. The value for `CS(=O)(=O)CC1(CNc2cccc(C(F)(F)F)n2)CC1` was -21.2%; that for `CN1CC[C@H]2CN(C(=O)CCCc3cn[nH]c3)C[C@H]21` was -2.24%. With `CC(C)n1cc(C(=O)NCCN(C)S(C)(=O)=O)cn1`, the Inhibition is 17.41%. For the molecule `CC(C)C(=O)NCc1ccnc(-n2cccn2)c1`, the Inhibition came out at 10.08%. For `NC(=O)CN1CCC(NC(=O)c2cc(Br)c[nH]2)CC1` the value was 14.11%; for `Cc1sc(S(N)(=O)=O)cc1N`, 7.68%; for `CC1(C)CN(CC(O)C(F)(F)F)CCO1` (stereo unspecified), 7.85%. Take `CC(CN)N(C)C(=O)c1ccccc1Br` (stereo unspecified): the Inhibition is on record as 12.75%. The value for `O=C(NCc1nnc2n1CCC2)Nc1cn[nH]c1` was 21.21%; that for `COc1ccc(CNC(=O)C2=COCCO2)cc1OC` was 2.02%; that for `COc1ccccc1OCC(C)N` (stereo unspecified) was 15.24%. The value for `NCCN1C(=O)COc2ccccc21` was -12.94%; that for `Cc1ncccc1CN1CCCCC1(C)C(N)=O` (stereo unspecified) was -20.64%; that for `COc1nc(C)ccc1C#N` was 11.86%. For `N#Cc1ccc(OC2CCNC2)nc1` (stereo unspecified), the Inhibition was 1.63%.

Take `CN1N=C(C(=O)Nc2ccc(Cl)cn2)CCC1=O`: the Inhibition is on record as 8.23%. For `CC(O)CCS(C)(=O)=O` (stereo unspecified) the value was 4.88%; for `CS(=O)(=O)NC(c1ccc(F)cc1)c1cccnc1` (stereo unspecified), -27.51%; for `COc1ccc(-c2cncc(N)c2)cc1CO`, -5.49%. For `CCNc1ncc(C(=O)N[C@@H]2CC[C@@H](N)C2)cn1` the value was 21.83%; for `CCC(=O)N1CCCN(c2ccncc2Cl)CC1`, -2.88%. For the molecule `N#Cc1ncc(Cl)cc1Cl`, the Inhibition is given as 28.39%. The value for `CN(C)C(CNC1=NCCN1)c1ccsc1` (stereo unspecified) was -1.92%; that for `CN(C)CCOC1CCNCC1` was 12.65%; that for `OCc1cc(CNc2ncccn2)ccc1F` was 6.43%. The value for `NC(=O)C1CCN(C(=O)C2CCCO2)CC1` (stereo unspecified) was -13.49%; that for `CCc1cccc(S(=O)(=O)N2CC[C@H](N)C2)c1` was -15.97%.

Turning to `O=C(CNC(=O)N1CCC=C(Br)C1)N1CCCCC1`, the Inhibition came to -37.56%.

As for `Cc1ccc(C(=O)NCCNC(=O)c2ccco2)cc1`, the Inhibition is -53.65%. Take `NC1CC(=O)c2ccccc21` (stereo unspecified): the Inhibition is 4.06%.

With `CC(=O)NC1CCN(Cc2ccc(F)c(F)c2)CC1`, the Inhibition is given as -27.6%. The value for `Cc1ccccc1CN1CCCN(CCC(N)=O)CC1` was -4.93%; that for `CC(C)NC(=O)CNC(=O)c1cc2cc(F)ccc2[nH]1` was -6.73%.

On to `NC1CC(c2cc(NCC[C@H]3CCCN3)ncn2)C1` (stereo partly specified), for which the Inhibition came out at 15.98%. As to `Cc1csc(N2CCCN(C(=O)c3cnsn3)CC2)n1`, the Inhibition is given as -3.72%. The value for `O=C(c1ccsc1)N1CCCN(c2cccnn2)CC1` was 0.34%. The value for `CN(C)C1CCCN(C(=O)c2n[nH]c(N)c2Cl)CC1` (stereo unspecified) was -17.73%; that for `CCc1nnc(NC2CCOC3(CCOCC3)C2)o1` (stereo unspecified) was 8.44%.

As to `CCNC(=O)COC(=O)c1cc(O)nc2ccccc12`, the Inhibition is reported as -1.47%. The value for `CC(=O)NC(CC(=O)N1CCCC1)c1ccc(Cl)cc1` (stereo unspecified) was -24.39%; that for `NCC1CCN(c2cnn(CC3CCC3)c(=O)c2)CC1` was -9.55%; that for `O=C(CCc1ccccn1)NCCn1cccc1` was 9.1%. For `COCC(=O)Nc1cccc(CN2CCCC2)c1` the value was -2.77%; for `CNC(=O)c1nc(-c2ccc(C(F)(F)F)cc2)no1`, 32.14%; for `NC1CCN(S(=O)(=O)C2CC2)CC1`, 17.98%. As to `CC1(C)C(=O)NCCN1S(=O)(=O)c1ccccc1`, the Inhibition worked out at -8.7%. On to `CC(=O)N1CCN(c2ccc(CN)cc2)CC1`, for which the Inhibition was -1.93%. For `CN1CCCC(CCN)C1` (stereo unspecified) the value was 8.27%; for `NS(=O)(=O)CC1CCCN1CCSc1ccccc1` (stereo unspecified), -5.99%; for `CNC(=O)c1ccc(C)c(NC(=O)c2ccco2)c1`, -0.03%. The value for `CCCOc1cccc(NCCCS(C)(=O)=O)c1` was 1.09%; that for `CCOCC(=O)N(C)Cc1cccc2cnccc12` was -38.69%. The value for `CCc1ccccc1CN` was 3.32%; that for `O=C(NC1CC1)c1n[nH]c2ccccc12` was -5.33%. Take `CC(CS(C)(=O)=O)NC(=O)C(C)(C)C` (stereo unspecified): the Inhibition is listed as -7.14%. Regarding `CCOc1cccc(NC(=O)c2ccc(C)[nH]c2=O)n1`, the Inhibition is 14.98%. For `CCOc1cc(C(=O)NC2=NCCS2)ccc1OC` the value was 13.17%; for `C=C(C)CN1CCC(NC(=O)NC2CC2)CC1`, -6.54%; for `CC1CCCN(Cc2cc(=O)n(C)c(=O)n2C)C1` (stereo unspecified), 8.23%. The value for `O=C(Cn1cc(Br)cn1)NC1CCc2nccn2C1` (stereo unspecified) was -4.73%. The value for `COc1ccc(C(N)c2ccncc2)cc1` (stereo unspecified) was -28.12%.

For the molecule `O=C(CCc1ccc2[nH]ccc2c1)N1CCOCC1`, the Inhibition was determined as -29.4%. As for `COC(=O)CN1CCCC1=O`, the Inhibition is 5.23%.

Consider `O=C1CN(Cc2ncc[nH]2)CCN1C1CCCC1`, for which the Inhibition is reported as 2.49%. For `COc1ccc2c(c1)[C@@H](O)CCC2` the value was -31.22%; for `CN(C(=O)COCC1CC1)c1nc2ccccc2n1C`, 4.52%; for `NCC(O)CN1CCc2ccccc2C1` (stereo unspecified), -6.8%. The value for `COc1ccc(CC(C)=O)cn1` was 4.82%. `CSc1ncccc1C(=O)N1CCCC(C)(C#N)C1` (stereo unspecified): the Inhibition was -17.22%. For `OC(CNc1ncc(Cl)cc1F)CN1CCOCC1` (stereo unspecified) the value was 11.06%. For `Cc1ccc(NC(=O)NC2(CCO)CCOCC2)s1` the value was -4.26%; for `NCCCc1cn[nH]c1`, 12.47%; for `CC(C)OCC(O)CN1CCc2ccc(O)cc2C1` (stereo unspecified), -14.27%. The value for `O=C(c1ccc(Br)cn1)N1CCN(CCO)CC1` was 18.45%; that for `N[C@@H]1CC[C@@H]1NC(=O)CCn1cc(Cl)cn1` was -25.34%; that for `COC(=O)CNC(=O)CSc1nc(C)cc(C)c1C#N` was -8.27%. As for `CC(=O)N1CCCn2nc(-c3cccnc3)cc2C1`, the Inhibition is recorded as 11.49%. For `Fc1ccccc1CN1CCn2ccnc2C1` the value was -12.72%; for `Cc1cc(C)n(-c2ccc(C(=O)NC(C)(C)C)cn2)n1`, 9.83%. The value for `O=C(NCCCN1CCc2ccccc2C1)C1CC1` was -1.62%; that for `Cn1nc(C(F)(F)F)c(Cl)c1C(=O)N[C@@H]1CCNC1` was 31.11%; that for `Cc1c(NC(=O)c2cnccn2)cccc1C(N)=O` was 2.03%. Consider `COCCCOc1cnc(C#N)cn1`, for which the Inhibition was -8.76%. Regarding `Cc1ccc(CC(=O)N2CCC[C@H]2CO)cc1O`, the Inhibition stood at 9.81%. For `CC(C)c1ccn(CC(=O)NC2CC2)n1` the value was 1.75%; for `Cc1cc(NC(=O)NCC2CCN(CCO)CC2)no1`, 13.32%. The value for `CC(C)CC(=O)NCc1ccnc(N2CCCC2)c1` was -20.17%. As for `CCC(C(=O)Nc1ccccc1)N1CCS(=O)(=O)CC1` (stereo unspecified), the Inhibition is 18.51%. The value for `Nc1ncccc1CN1CCc2ccccc2CC1` was 7.61%; that for `COCCNC(=O)CN1CCC2(CC1)OCCO2` was 24.44%; that for `NC(=O)NC(=O)CCNS(=O)(=O)c1ccccc1Cl` was 13.15%. The value for `Cn1c(N)nc2cc(F)ccc21` was -7.38%. For `CN(C)C1(CNC(=O)c2cn[nH]c2)CCOCC1` the value was -13.75%.

In the case of `CO[C@H]1CNCC1NC(=O)Cc1ccc(F)cc1F` (stereo partly specified), the Inhibition is 11.48%. `O=C(CN1CCNC(=O)C1)NCCOc1ccccc1`: the Inhibition is listed as 25.17%. Turning to `Cc1cc(NC(=O)Nc2ccccn2)n(C)n1`, the Inhibition was determined as 4.35%. Regarding `O=C1CCC(=O)N1CCSc1ccc2ccccc2n1`, the Inhibition is -6.71%. For `NCC(=O)Nc1ccc2c(c1)CCC2` the value was -42.19%.

With `OCCCNc1cccc(Cl)c1-n1cccn1`, the Inhibition is -33.42%. The value for `COCCNC(=O)NCCc1ccc(C)c(OC)c1` was 7.38%. For `CC(C)(C(=O)N1CC[S+]([O-])C(C)(C)C1)c1ccccc1` (stereo unspecified) the value was 12.17%. The value for `Cc1cccc(CNCCS(=O)(=O)N2CCOCC2)c1` was -1.09%; that for `CS(=O)(=O)N1CCCC(C(=O)Nc2cccnc2O)C1` (stereo unspecified) was 14.72%; that for `COc1cc(F)c(C(=O)N[C@@H]2CCNC[C@H]2O)c(F)c1` was 19.43%.

Regarding `Cn1nc(C(=O)Nc2nc(CC(N)=O)cs2)ccc1=O`, the Inhibition is given as 12.8%.

On to `CC(c1ccc(F)cc1)N(C)C(=O)CCCN` (stereo unspecified), for which the Inhibition is -12.4%. For `O=C(c1ccc(C2CCCNC2)cc1)N1CCSCC1` (stereo unspecified) the value was -23.58%; for `COCCNS(=O)(=O)C1CCCCC1`, -6.37%. `CC1(C)Cc2cccc(OCCN)c2O1`: the Inhibition was -35.66%. The value for `Cc1ccnc(NCCS(=O)(=O)NCC2CCC2)c1` was -18.59%; that for `CCOCC(=O)N1C[C@H](CO)C[C@H](CN2CCCC2)C1` was -0.69%; that for `Cc1cc(NC(=O)CCn2ccnc2)no1` was 1.69%. For `CCN(C)CCNC(=O)c1cc(C2CC2)[nH]n1` the value was -3.76%; for `COc1ccc(Cl)cc1NC(=O)N[C@@H]1CNCC[C@H]1O`, -35.77%; for `N#CCSCC(=O)NCc1ccccc1F`, -29.21%. For `NC(=O)NCC1CCN(Cc2ccccc2)C1` (stereo unspecified) the value was -16%.

Take `CCn1cnnc1CNC(=O)c1cccc(N(C)C)c1`: the Inhibition is -1.56%. For `CC(=O)NC(C(=O)Nc1cccc(C)n1)C(C)C` (stereo unspecified) the value was -8.54%.

In general, Inhibition refers to the drop in the measured response relative to a control, in per cent.
